The source made the active and inactive calls. Unless noted, no rule for the calls is given here.
Legend:
[1] = compounds binding Alexa647 anti-His antibody – biochemical, small-molecule microarray, 635 nm fluorescence, artefact control for SMM control protein annotation, primary screen (AID 1128); details: higher = more signal;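 also: score merges feature fluorescence with signal-to-noise for each printed compound spot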
[2] = test system: Human papillomavirus type 1a E7 protein (residues 1-88); assay: HPV1a E7 small-molecule binders, primary screen, biochemical, small-molecule microarray, residues 1-88, 635 nm (AID 1129); details: small-molecule microarray binding, fluorescence 635 nm; higher = more signal
[3] = target: Focal adhesion kinase 1 (Homo sapiens) (UniProt Q05397); assay: PTK2 protein binding on printed compound slides – biochemical, small-molecule microarray, 635/667 nm fluorescence, BSA, DTT, primary screen (AID 1130); details: 635 nm fluorescence, higher = more signal;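 also: composite of spot emission at 667 nm and signal to noise over triplicate slides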
[4] = test system: Fibrinogen (Alexa647-labelled); assay: Alexa647-fibrinogen binding to printed small molecules – biochemical, small-molecule microarray, 635/667 nm fluorescence, artefact control for SMM control-protein annotation, profiling panel (AID 1131); details: fibrinogen-A647 binding fluorescence, higher = more signal;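 also: z-score merges 667 nm fluorescence with per-spot signal-to-noise over triplicate slides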
[5] = target: Follistatin (Homo sapiens) (UniProt P19883); assay: FST protein binding to printed compounds – biochemical, small-molecule microarray, 635/667 nm fluorescence, primary screen (AID 1132); details: 635 nm fluorescence, higher = more signal
[6] = target: Fibroblast growth factor 2 (Homo sapiens) (UniProt P09038); assay: basic fibroblast growth factor binding to printed compounds – biochemical, small-molecule microarray, 635/667 nm fluorescence, primary screen (AID 1133); details: FGF2, fluorescence 635/667, higher = more signal
[7] = JC-1 mitochondrial potential readout, lung cancer cells – cell-based, A549, JC-1 fluorescence, basal, 24 h, 100 nL, profiling panel (AID 1138); details: higher = more signal;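 also: A549 lung adenocarcinoma cells under basal conditions with no added stimulus; test concentration not given here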
Lefty1 = Lefty1 protein binding to printed compounds – biochemical, small-molecule microarray, 635/667 nm fluorescence, primary screen (AID 1139); details: fluorescence 635/667, higher = more signal
[8] = test system: wheat germ agglutinin (Triticum aestivum), Alexa647-labelled; assay: Alexa647-WGA lectin binding to printed small molecules – biochemical, small-molecule microarray, 635/667 nm fluorescence, artefact control for SMM control-protein annotation, profiling panel (AID 1140); details: WGA-A647 binding, 635 nm fluorescence, higher = more signal;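 also: score merges 667 nm feature emission with signal to noise over triplicate slides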
[9] = target: Luciferin 4-monooxygenase (Photinus pyralis) (UniProt P08659); assay: inhibition of purified Photinus pyralis luciferase – biochemical, luminescence, purified enzyme, 2006 set, primary screen (AID 1141); details: purified firefly luciferase, SteadyGlo luminescence, 30 min; higher = more signal, called active from +8 up or from −8 down;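 also: cell-free assay with purified firefly luciferase at 100 ng per well in PBS; test concentration not given here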
[10] = test system: Wnt5a (protein binding on small-molecule microarray); assay: small molecules binding Wnt5a protein – biophysical, small-molecule microarray, 635/667 nm fluorescence, primary screen (AID 1142); details: 635 nm fluorescence, higher = more signal;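 also: fluorescence read at 667 nm with signal to noise per printed feature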
[11] = ATP-based viability of Huh7 replicon cells – cell-based, CellTiter-Glo luminescence, basal, 48 h, cytotoxicity control for HCV replication inhibitor project, primary screen (AID 1143); details: higher = more signal, called active from +8 up or from −8 down;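 also: Huh7 hepatoma cells carrying a hepatitis C replication reporter with no stimulus; test concentration not given here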
[12] = Pseudomonas biofilm growth suppression – PAO1 strain, BacTiter-Glo luminescence, LB-PBS, primary screen (AID 1144); details: P. aeruginosa PAO1 biofilm, 12 h, higher = more signal
[13] = basal CRE-LacZ reporter activity in PC12 – cell-based, unstimulated, primary screen (AID 1145); details: no forskolin, luminescence, 4.5 h, higher = more signal, called active from +8 up or from −8 down
[14] = forskolin-driven CRE-LacZ activity in PC12 – cell-based, CRE-LacZ reporter, forskolin-stimulated, primary screen (AID 1146); details: luminescence, 4.5 h, higher = more signal, called active from +8 up or from −8 down;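 also: PC12 cells with 6xCRE LacZ reporter stimulated by forskolin 10 µM; beta-galactosidase reporter signal reflecting CREB driven transcription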
[15] = target: Streptavidin (Streptomyces avidinii) (UniProt P22629); assay: compounds binding control protein streptavidin – biophysical, small-molecule microarray, 635/667 nm fluorescence, artefact control for SMM compound annotation, primary screen (AID 1147); details: higher = more signal;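 also: signal reflects streptavidin binding to arrayed compounds as a control protein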
[16] = probe aInhba binding on compound microarray – biochemical, small-molecule microarray, 635/667 nm fluorescence, primary screen (AID 1148); details: higher = more signal;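 also: score merges 667nm spot fluorescence with signal-to-noise for antibody binding to printed compounds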
Torsin-1A (Homo sapiens) [17] = target: Torsin-1A (Homo sapiens) (UniProt O14656); assay: TOR1A wild-type binding on microarray – cell lysate, small-molecule microarray, lysate, 635/667 nm, primary screen (AID 1149); details: COS7 hTOR1A-WT lysate, 635 nm fluorescence, higher = more signal
Torsin-1A (Homo sapiens) [18] = target: Torsin-1A (Homo sapiens) (UniProt O14656); assay: torsin A mutant lysate binding on microarrays – cell lysate, small-molecule microarray, COS7 lysate, 635/667 nm fluorescence, primary screen (AID 1150); details: COS7 hTOR1A mutant lysate, 635 nm fluorescence, higher = more signal;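 also: score pools 667 nm emission and signal to noise measuring lysate protein binding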
[19] = test system: Sonic hedgehog protein (Shh); assay: Sonic hedgehog microarray binding compounds – biochemical, small-molecule microarray, 635/667 nm fluorescence, primary screen (AID 1151); details: 635 nm fluorescence, higher = more signal;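 also: Shh protein binding to compounds spotted on small-molecule microarray slides; score combines spot fluorescence intensity with signal-to-noise across triplicate slides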

Chain of Luciferin 4-monooxygenase (Photinus pyralis) (P08659 whole entry, looked up): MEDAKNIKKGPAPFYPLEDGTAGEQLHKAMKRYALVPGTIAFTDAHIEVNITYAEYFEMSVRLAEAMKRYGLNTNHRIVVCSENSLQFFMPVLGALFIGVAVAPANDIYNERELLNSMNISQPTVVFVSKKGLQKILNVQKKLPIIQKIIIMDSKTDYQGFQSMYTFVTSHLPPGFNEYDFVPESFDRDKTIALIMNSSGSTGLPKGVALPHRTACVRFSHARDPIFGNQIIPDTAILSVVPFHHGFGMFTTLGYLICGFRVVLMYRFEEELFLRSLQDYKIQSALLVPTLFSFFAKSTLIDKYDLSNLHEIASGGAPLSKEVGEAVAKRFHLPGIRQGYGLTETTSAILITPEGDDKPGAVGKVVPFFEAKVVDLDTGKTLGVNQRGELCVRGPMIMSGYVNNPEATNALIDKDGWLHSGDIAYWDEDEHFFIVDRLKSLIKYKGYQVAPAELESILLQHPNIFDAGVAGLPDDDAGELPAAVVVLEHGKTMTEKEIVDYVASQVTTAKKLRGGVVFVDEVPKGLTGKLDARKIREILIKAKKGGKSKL
Chain of Streptavidin (Streptomyces avidinii) (P22629 whole entry, looked up): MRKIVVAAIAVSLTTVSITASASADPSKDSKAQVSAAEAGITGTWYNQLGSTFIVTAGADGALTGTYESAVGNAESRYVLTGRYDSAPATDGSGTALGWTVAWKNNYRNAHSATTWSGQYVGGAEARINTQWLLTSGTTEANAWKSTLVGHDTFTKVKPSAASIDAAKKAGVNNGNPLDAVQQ
Chain of Follistatin (Homo sapiens) (P19883 whole entry, looked up): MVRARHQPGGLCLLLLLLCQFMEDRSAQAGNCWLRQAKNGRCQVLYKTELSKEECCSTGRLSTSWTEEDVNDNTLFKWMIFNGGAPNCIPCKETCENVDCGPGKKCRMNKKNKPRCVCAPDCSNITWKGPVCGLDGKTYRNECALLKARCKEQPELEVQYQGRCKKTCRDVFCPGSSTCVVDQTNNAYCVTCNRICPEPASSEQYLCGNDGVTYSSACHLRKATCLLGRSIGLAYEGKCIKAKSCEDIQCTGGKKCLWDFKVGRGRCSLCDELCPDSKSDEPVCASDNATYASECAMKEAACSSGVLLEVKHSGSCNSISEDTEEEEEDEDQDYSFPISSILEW
Chain of Fibroblast growth factor 2 (Homo sapiens) (P09038 whole entry, looked up): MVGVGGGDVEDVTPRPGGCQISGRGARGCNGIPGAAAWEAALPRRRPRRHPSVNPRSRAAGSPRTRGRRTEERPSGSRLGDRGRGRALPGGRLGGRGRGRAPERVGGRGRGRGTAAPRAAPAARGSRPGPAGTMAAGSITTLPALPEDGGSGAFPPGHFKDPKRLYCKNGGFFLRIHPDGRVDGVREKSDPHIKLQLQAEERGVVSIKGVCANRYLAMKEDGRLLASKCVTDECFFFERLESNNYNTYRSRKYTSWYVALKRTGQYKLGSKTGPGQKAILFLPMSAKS
Chain of Torsin-1A (Homo sapiens) (O14656 whole entry, looked up): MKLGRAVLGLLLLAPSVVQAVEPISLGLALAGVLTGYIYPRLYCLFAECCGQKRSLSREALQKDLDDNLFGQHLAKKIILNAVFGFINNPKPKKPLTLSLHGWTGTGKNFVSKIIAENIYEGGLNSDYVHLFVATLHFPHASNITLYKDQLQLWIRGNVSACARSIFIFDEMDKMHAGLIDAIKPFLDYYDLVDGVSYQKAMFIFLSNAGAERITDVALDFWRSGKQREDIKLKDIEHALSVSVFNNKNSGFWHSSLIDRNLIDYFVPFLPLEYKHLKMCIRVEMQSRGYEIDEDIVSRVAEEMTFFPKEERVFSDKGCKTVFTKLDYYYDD
Chain of Focal adhesion kinase 1 (Homo sapiens) (Q05397 whole entry, looked up): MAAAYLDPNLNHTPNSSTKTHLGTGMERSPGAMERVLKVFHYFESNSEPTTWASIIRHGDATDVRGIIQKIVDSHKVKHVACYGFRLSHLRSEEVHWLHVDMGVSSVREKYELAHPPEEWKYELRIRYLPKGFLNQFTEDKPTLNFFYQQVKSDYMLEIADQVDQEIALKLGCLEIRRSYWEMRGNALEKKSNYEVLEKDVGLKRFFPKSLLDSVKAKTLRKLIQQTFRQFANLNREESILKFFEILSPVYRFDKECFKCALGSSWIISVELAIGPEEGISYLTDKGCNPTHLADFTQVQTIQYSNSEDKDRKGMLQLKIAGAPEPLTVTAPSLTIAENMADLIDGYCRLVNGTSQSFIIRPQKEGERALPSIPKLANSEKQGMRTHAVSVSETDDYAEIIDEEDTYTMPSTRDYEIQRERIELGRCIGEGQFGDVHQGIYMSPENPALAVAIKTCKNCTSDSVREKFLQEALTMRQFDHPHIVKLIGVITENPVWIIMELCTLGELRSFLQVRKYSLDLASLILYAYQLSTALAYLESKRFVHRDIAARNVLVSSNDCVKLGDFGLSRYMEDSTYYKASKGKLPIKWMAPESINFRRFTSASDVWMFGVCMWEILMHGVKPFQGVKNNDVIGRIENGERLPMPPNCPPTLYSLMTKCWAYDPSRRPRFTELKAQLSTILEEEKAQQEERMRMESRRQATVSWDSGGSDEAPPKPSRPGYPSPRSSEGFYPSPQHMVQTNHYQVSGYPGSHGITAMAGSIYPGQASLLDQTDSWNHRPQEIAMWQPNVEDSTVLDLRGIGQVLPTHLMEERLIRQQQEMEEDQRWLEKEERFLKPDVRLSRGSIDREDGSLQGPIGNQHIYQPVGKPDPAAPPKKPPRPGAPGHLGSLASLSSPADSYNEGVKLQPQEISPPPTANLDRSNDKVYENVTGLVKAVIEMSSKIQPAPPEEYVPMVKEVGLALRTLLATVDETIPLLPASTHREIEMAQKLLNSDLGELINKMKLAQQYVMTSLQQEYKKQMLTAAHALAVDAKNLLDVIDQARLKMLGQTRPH

SMILES	composite z-score [1]	composite z-score [2]	composite z-score [3]	composite z-score [4]	composite z-score [5]	composite z-score [6]	z-score [7]	composite z-score (Lefty1)	composite z-score [8]	z-score [9]	composite z-score [10]	z-score [11]	z-score [12]	z-score [13]	z-score [14]	composite z-score [15]	composite z-score [16]	composite z-score (Torsin-1A (Homo sapiens) [17])	composite z-score (Torsin-1A (Homo sapiens) [18])	composite z-score [19]
C=CC1(C(=O)OC)CC=C(C(=O)OC)CC1 (stereo not given)	0.731	0.901	0.286	0.862	0.65	0.653	0.263	0.308	0.184	0.723 (inactive)	0.181	-1.3 (inactive)	0.132 (inactive)	0.332 (inactive)	0.0857 (inactive)	0.596	-0.154	0.226	0.823	0.434
CC(C)C(=C=CC[C@@H](O)c1ccc(OCCO)cc1)C[C@@H](O)c1ccccn1	-0.449	-0.251	-0.542	0.819	1.58	1.78	-0.306	1.51	-0.187	-0.069 (inactive)	0.207	-0.661 (inactive)	0.205 (inactive)	0.145 (inactive)	1.4 (inactive)	0.0453	-0.231	0.75	0.205	2.26
C[N+](C)(C)CCCCNC(=O)[C@H]1C[C@H]2C(=O)N3CCC[C@H]3C(=O)N2[C@H]1c1cccc(OCCO)c1	3.3	-1.41	-0.444	-0.944	1.43	1.41	-0.613	0.974	-1.48	-0.677 (inactive)	0.0504	0.254 (inactive)	-0.148 (inactive)	-0.667 (inactive)	-0.359 (inactive)	-0.704	0.0569	-0.215	0.678	2
COc1cc2c(cc1O)C(c1cccs1)N(C)CC2 (stereo not given)	-1	-1.33	0.756	-0.861	-0.123	-0.0571	-0.278	-0.574	-1.05	0.146 (inactive)	-0.289	-0.0812 (inactive)	0.134 (inactive)	-0.374 (inactive)	-0.0678 (inactive)	-1.17	-0.218	-1.19	-0.597	-0.44
COC(=O)[C@@]1(CCS(=O)(=O)c2ccccc2)N=C(c2ccc(OCCCO)cc2)O[C@H]1c1ccccc1CN=[N+]=[N-]	2.29	1.19	1.46	0.755	1.31	0.55	-0.229	0.279	1.01	-0.282 (inactive)	0.351	-2.7 (inactive)	0.945 (inactive)	1.38 (inactive)	-1.43 (inactive)	0.415	0.0808	0.252	0.869	0.281

— PubChem BioAssay
